# Only a selection was taken, and hits are over-represented in it overall.
# Vaccinia pol inh: blocks vaccinia virus processive DNA synthesis | 46,000 tested, 0.94% active | AID 493162 | normalized absorbance, % (no concentration beside the values) | in vitro processive DNA synthesis, absorbance read-out; hits give low values; in the data active = normalized absorbance mostly below about 85%, no sharp cut-off; inactive = mostly above about 86%
# Starred values were filed as active, the others as inactive.
SMILES,Vaccinia pol inh
COc1cccc(OCC(=O)OC2CCS(=O)(=O)C2)c1 (configuration not stated),101.1
Cc1cccc(C(=O)Nc2nc3cc4sc(NC(=O)c5cccc(C)c5)nc4cc3s2)c1,104.7
CCN(CC)CC(O)Cn1c2ccccc2c2ccccc21 (configuration not stated) (tested in a mixture with another compound),76.2*
CC(=O)Nc1cccc(-c2nc3ccccc3[nH]2)c1,89.5
CC(=O)n1c2ccccc2c2ccccc21,67.2*
N#Cc1c(-c2ccco2)cc(-c2cccs2)nc1OCc1ccc(F)cc1,89.0
COc1ccc(NC(=O)c2ccc(C)c(I)c2)cc1OC,100.2
O=C1NC(=S)N/C1=C\c1ccco1,100.4
CCn1cc(C(=O)NCCc2ccccc2)c(=O)c2cc(S(=O)(=O)N3CCC(C)CC3)ccc21,98.7
ClCC1Cc2cc(I)c(Cl)cc2O1 (configuration not stated),99.9
COc1ccc(C(N)CC(=O)O)cc1 (configuration not stated),93.8
CCS(=O)(=O)N1CCN=C1SCc1ccc(Cl)cc1Cl,20.8*
Cc1ccc(N(CC(O)Cn2c3ccccc3c3ccccc32)S(=O)(=O)c2ccccc2)cc1 (configuration not stated),100.6
Cc1c(C)n(Cc2ccccc2)c2ccc(C(=O)OCCN3CCOCC3)cc12,97.9
COc1ccc2cc3[n+](cc2c1OC)CCc1cc2c(cc1-3)OCO2,81.7*
CCc1ccc2oc(-c3ccccc3)cc(=NCc3cccnc3)c2c1,79.8*
O=CN1CCN(CC(O)Cn2c3ccccc3c3ccccc32)CC1 (configuration not stated),99.7
Cc1ccc2nc(NC(=O)c3ccccc3C(=O)O)sc2c1,90.6
CCc1cccc(CC)c1NC(=O)COC(=O)c1cccs1,89.1
CCOc1ccc2c(c1)C1C=CCC1C(c1ccc(C(=O)OC)cc1)N2 (configuration not stated),104.7
CC(C)(C)c1ccccc1OCC(O)CN1CCN(c2ccccc2F)CC1 (configuration not stated),99.8
O=C(CSc1nc2cc(Cl)ccc2s1)NCc1ccc(F)cc1,102.7
Cc1ccccc1C(=O)OCC1CCCN2CCCCC12 (configuration not stated),100.9
CN(C)c1ccc(C(=NO)c2ccc(N(C)C)cc2)cc1,99.9
CCOC(=O)CCc1n[nH]c(=O)[nH]c1=O,101.5
SMILES,Vaccinia pol inh
Clc1ccc2oc(-c3ccccc3)cc(=NCCN3CCOCC3)c2c1,96.1
CCSc1ncc(Cl)c(C(=O)NCc2ccccc2)n1,90.8
CCn1cc(CCCC(=O)O)c2ccccc21,104.2
O=C1N(c2ccccc2)C(c2ccc(Br)cc2)C12CCCCC2 (configuration not stated),100.1
Cc1ccc(NC(=O)Cc2c[nH]c3ccccc23)cc1,103.2
Cc1ccc(S(=O)(=O)Nc2ccc(Br)cc2C(NCC(=O)O)c2ccccc2)cc1 (configuration not stated),68.2*
CC(Oc1ccc(OCc2ccccc2)cc1)C(=O)O (configuration not stated),106.1
Oc1c(Cl)cc(Cl)cc1C=Nc1ccc2n[nH]nc2c1,102.5
CCc1ccc(/C=C2/C(=O)N(c3ccccc3)N=C2C)cc1,91.6
CCN1CCN(C(=O)NC(C(=O)NC2C(=O)N3C(C(=O)O)=C(CSc4nnnn4C)CSC23)c2ccc(O)cc2)C(=O)C1=O (configuration not stated),102.3
Cc1c(CCO)sc[n+]1Cc1ccccc1,107.7
COc1cc2ccc3c(CCN(C)C)cc(OC)c(OC)c3c2cc1OC,60.9*
Cn1c(SCc2ccccc2)nc2c([nH]c3ccccc32)c1=O,97.2
COc1ccc(SCC(=O)NCc2ccc3c(c2)OCO3)cc1,93.3
O=C1NC(=O)N(c2ccccc2)C(=O)/C1=C/c1ccco1,99.8
C[n+]1c2cc(N)ccc2cc2ccc(N)cc21,10.5*
CC1(O)NC(=O)C2(C#N)C(C#N)(C#N)C12c1ccccc1 (configuration not stated),99.9
O=C(/C=C/c1ccc(Cl)cc1)N1CCN(C(=O)c2ccco2)CC1,100.6
O=C(CCC(=O)c1ccccc1)NCc1ccccc1,66.7*
CC(CCc1ccccc1)NC(=O)CCn1c(=O)sc2ccccc21 (configuration not stated),100.2
COc1cc(C(=O)NCc2ccc(OCCN(C)C)cc2)cc(OC)c1OC,100.6
O=C(CSC1=NCCS1)Nc1ccccc1C(F)(F)F,106.4
Cc1ccc2oc(-c3ccccc3)c(CN3CCOCC3)c(=O)c2c1,97.8
O=Nc1c(-c2c(O)[nH]c3ccccc23)[nH]c2ccccc12,82.9*
COc1ccc2oc(-c3ccccc3)cc(=O)c2c1,77.3
SMILES,Vaccinia pol inh
Cc1noc2nc(-c3cccs3)cc(C(F)(F)F)c12,97.0
CS(=O)(=O)/N=C(\N)c1ccccc1,100.1
Cc1c(C)n(CC(O)CNC2CCCC2)c2ccccc12 (configuration not stated),97.0
Cn1nc(-c2ccccc2)c(/C=N/O)c1Cl,100.4
CC(C)C(=O)N1CC(=O)Nc2ccc(Cl)cc2C1c1ccccc1 (configuration not stated),106.5
Cc1ccc2c(Sc3ccc(Cl)cc3)c(C(=O)O)[nH]c2c1,56.7*
CCN1/C(=C/c2scc[n+]2C)C=C(C)c2cc(OC)c3ccccc3c21,27.0*
COc1cccc(CSc2nc3nccnc3c(=O)n2CCc2ccccc2)c1,100.5
c1ccc(CNc2ccc3c(ccc4c5ccccc5[nH]c34)n2)cc1,54.1*
Cc1ccc(NCC(O)Cn2c3ccccc3c3ccccc32)cc1 (configuration not stated),99.9
Cc1ccc(C(=O)N/C(=C\c2ccco2)C(=O)N2CCCC2)cc1,98.7
Cc1cccc(C)c1OCCN1C(=O)c2ccccc2C1(O)c1ccccc1 (configuration not stated),99.2

# High-throughput results from PubChem BioAssay.
